MCF10A rereplic: inducers of DNA re-replication in MCF 10A breast cells; 350,000 compounds, 2.9% hits; Potency, µM (series often up to 46.1 µM), inactives show at the top dose activity, positive = re-replication, hits mostly activators; MCF 10A DNA re-replication, Hoechst nuclear intensity, 48 h; further: potency means the concentration at half of the fitted maximal effect; % of control where 0% means no effect; nearly all actives have a fitted effect of over 50% in size
Vif-A3G inh: Vif-A3G binding inhibition | Q9HC16 | HeLa A3G-eYFP + Vif (tagged APOBEC3G with the HIV-1 protein that degrades it), YFP fluorescence, overnight | Potency, µM (titrated, usually from 46.1 µM), inactives show top-dose activity, negative = active, actives largely listed as inhibitors | 410,000 compounds, 0.076% hits; further: potency means the concentration at half of the fitted maximal effect; on the % scale 0 is the no-effect control and ±100 the full control effect; nearly all actives have a fitted effect of over 60% in size
Target sequence (Q9HC16 whole entry, looked up): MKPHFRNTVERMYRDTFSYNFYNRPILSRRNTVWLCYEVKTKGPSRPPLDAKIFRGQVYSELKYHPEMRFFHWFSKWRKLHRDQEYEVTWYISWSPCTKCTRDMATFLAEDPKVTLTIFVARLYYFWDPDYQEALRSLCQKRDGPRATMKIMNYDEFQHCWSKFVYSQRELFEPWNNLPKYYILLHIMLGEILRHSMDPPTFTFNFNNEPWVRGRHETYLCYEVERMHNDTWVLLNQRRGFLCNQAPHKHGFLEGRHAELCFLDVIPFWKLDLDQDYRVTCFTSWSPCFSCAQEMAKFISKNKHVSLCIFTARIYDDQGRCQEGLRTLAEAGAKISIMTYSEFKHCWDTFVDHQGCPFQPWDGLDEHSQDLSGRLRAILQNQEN
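HeLa cells stably expressing Vif and C-terminally eYFP-tagged A3G, seeded overnight at 37 deg C, then exposed to compound by pintool overnight at 37 deg C. Rise in yellow fluorescence (Ex 488/Em 500-530, Acumen) marks blocked Vif-driven A3G degradation.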
IL-1B inflam inh: inflammasome signaling inhibition, IL-1 beta readout; THP-1 LPS/ATP IL-1B secretion, AlphaLISA, 16 h; active compounds read low; activity change, % at 57.5 µM; 360,000 compounds, 4.7% hits; AID 743279; in the data active means activity change below about -50%; inconclusive means mostly about -30% to -49%; further: on the % scale 0 is the no-effect control and ±100 the full control effect
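THP-1 cells pretreated 1 hr with compounds (up to 57.5 uM final), then stimulated with LPS (250 ng/mL final) plus ATP (1.25 mM final); secreted IL-1B measured by AlphaLISA after 16 hr, decreased signal indicating inhibition.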
Giardia kill: Giardia lamblia killing | Giardia lamblia trophozoite viability | activity change, % at 7.66 µM, hits read low | 340,000 compounds, 0.15% hits | AID 540267; in the data active means activity change below about -80%; inconclusive means between about -30% and that limit;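 further: parasites exposed to compound for two days anaerobically before the ATP read; on the % scale 0 is the no-effect control and ±100 the full control effect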
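Trophozoite viability was measured as ATP-dependent luminescence, read 15-30 min after reagent addition. Before that, parasites at 100 cells/well were exposed to compounds for 48 h, anaerobically, at 37 deg C.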
SW480 rereplic: induces DNA re-replication in SW480 colon adenocarcinoma cells. 340,000 compounds, 1.8% hits. Potency, µM (doses to about 46.1 µM), for inactives: at the top dose re-replication activation, actives largely listed as activators. SW480 DNA re-replication, Hoechst DNA content imaging, 48 h; further: potency means the concentration at half of the fitted maximal effect; % of control where 0% means no effect; nearly all actives have a fitted effect of over 55% in size
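Image-based read-out: total Hoechst fluorescence of nuclei (405 nm excitation, 500-530 nm emission), with hits raising the fraction of high-intensity nuclei. SW480 colon cells incubated 48 hr with compounds at 37 C.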
Vif-APOBEC3F blk: blocks the Vif interaction with APOBEC3F; HeLa A3F-eYFP + Vif (tagged APOBEC3F with the HIV-1 protein that degrades it), YFP fluorescence increase; Potency, µM (highest dose often 46.1 µM), without a hit: at the highest dose activity, negative = active; 390,000 compounds, 0.2% hits; AID 602313; further: potency means the concentration at half of the fitted maximal effect; % of control where 0% means no effect; nearly all actives have a fitted effect of over 65% in size
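HeLa cells stably expressing Vif plus C-terminally eYFP-tagged A3F were seeded, incubated overnight at 37 deg C, dosed with compound, incubated overnight again at 37 deg C. Yellow fluorescence (Ex 488/Em 500-530) reported blocked Vif-mediated A3F-eYFP degradation.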
An asterisk follows results filed as active; ? = inconclusive; · = no result given. Compounds with a hit are over-represented: about 6.9% of the library has one in this group of screens. Unless noted, the call rests on the fitted dose curve; in most records, active means well fitted curve in the direction sought with a large enough effect; inconclusive means small, poorly fitted or top-dose-only effect, or another doubt; inactive means no such curve, though single readings can be large; an effect the other way counts as inactive or inconclusive.

SMILES	MCF10A rereplic	Vif-A3G inh	IL-1B inflam inh	Giardia kill	SW480 rereplic	Vif-APOBEC3F blk
O=S(=O)(Nc1ccc2c(c1)nc1n2CCN(Cc2ccccc2)C1)c1ccc(Cl)cc1	?	-2%	-55*	-16	?	-12%
CCN(CC)c1ccc(NC(=O)Nc2ccccc2)cc1	-2%	0%	?	-10	6%	7%
Cc1cccc(NC2=C(Cl)C(=O)OC2OC(C)C)c1 (centres undefined)	-1%	-1%	17	-9	-6%	1%
O=C(CCN1C(=O)c2ccccc2S1(=O)=O)Nc1ccccc1F	0%	1%	-60*	11	-1%	2%
Cc1csc(NC(=O)c2ccccc2O)n1	12%	-3%	49	-6	0%	-3%
COC(=O)c1cn(C(=O)c2cc(C)cc(C)c2)c2ccccc12	14%	-4%	-4	-13	-2%	-2%
Cc1ccccc1NC(=S)NNc1ncc(C(F)(F)F)cc1Cl	11%	0%	-9	6	-7%	0%
Cn1cc(C(=O)CCl)c2ccccc21	?	?	-100*	16	10%	14%
NCCCNC(=O)Cn1c(=O)c2c3c(sc2n(Cc2ccccc2)c1=O)CCCC3	-1%	0%	3	-22	-4%	1%
Cn1cccc1CC(=O)N/N=C\c1c2ccccc2cc2ccccc12	?	-23%	?	5	?	?
CSc1nc(N)nc(SCC(=O)c2ccc(C)cc2)c1C#N	5.8µM*	-1%	-3	9	?	3%
Cc1nn2c(nc(N3CCCCC3)c3ccccc32)c1C=O	2%	-2%	-74*	-1	-1%	5%
O=C(CSc1ccc(Cl)cc1)Nc1ccc(N2CCN(C(=O)c3ccco3)CC2)cc1	4%	-9%	-68*	10	-1%	-10%
COC(=O)C1=C[C@@H](C(=O)OC)C2C3=C(C(=O)[C@@]2(C)NC(=O)c2ccccc2)[C@H](C)n2c(=O)n(-c4ccccc4)c(=O)n2[C@@H]3C1 (some centres undefined)	·	-4%	·	-13	·	·
Cc1c(Cl)cccc1NC(=S)NNc1ncc(C(F)(F)F)cc1Cl	?	0%	-69*	-10	?	-10%
Cc1ccc(C(C)C)c(OCCNCc2ccccc2)c1	8%	-4%	?	-19	1%	?
O=C(OCC(=O)N1CCCCC1)c1cc(S(=O)(=O)N2CCOCC2)c(Cl)cc1Cl	16%	-3%	-59*	-11	1%	-2%
CCOc1ccc(NCc2ccccc2OCc2cccc(F)c2)cc1	?	-15%	-54*	-7	?	-8%
CSc1ccccc1NC(=O)Nc1cccc(Cl)c1Cl	23µM*	1%	6	3	6%	-13%
COc1ccc(Nc2nc(NC(C)C)nc3ccsc23)cc1OC	·	-28%	-89*	·	·	·
COC(=O)Cn1c(=NC(=O)c2nc3ccccc3s2)sc2cc(S(N)(=O)=O)ccc21	?	-6%	-3	-6	-12%	?
COc1cc(CSc2ncc(CO)n2Cc2ccc(C)cc2)cc(OC)c1	·	4%	·	·	·	3%
CCC(C(=O)NC1CCCC1)n1c(C2CC2)nc2ccccc21 (centres undefined)	·	·	20	·	·	·
CCn1c2ccccc2c2cc(/C=C3/C=Cc4ccccc43)ccc21	·	-23%	·	·	·	·
O=S(=O)(c1ccc(F)cc1F)N1CCN(c2nc(-c3cccs3)nc3ccccc23)CC1	·	·	·	2	·	·
SMILES	MCF10A rereplic	Vif-A3G inh	IL-1B inflam inh	Giardia kill	SW480 rereplic	Vif-APOBEC3F blk
C=CCn1c(CCNC(=O)c2cccs2)nnc1SCC(=O)c1ccc(Cl)cc1	26µM*	0%	-8	-7	?	2%
Cc1cccc2sc(NNC(=O)c3ccc(S(=O)(=O)N4CCc5ccccc5C4)cc3)nc12	?	-28%	125	12	4.1µM*	-10%
COc1cc2c(cc1NCc1ccccn1)oc1ccccc12	23µM*	-7%	-22	-3	3%	-26%
CC(=O)c1ccc(NC(=O)c2cn(-c3ccccc3)nc2-c2ccc(Br)cc2)cc1	·	-3%	·	·	·	2%
CC(C)CNC(=O)CN(C1CCCCC1)S(C)(=O)=O	?	0%	15	13	6.5µM*	-1%
O=C(C[C@H]1C[C@H](C(=O)N2CCOCC2)[C@@]2(CCC3CCCC3)c3[nH]c4cc(-c5ccco5)ccc4c3CCN2C1=O)NCc1ccco1	-16%	-4%	-55*	-5	?	3%
Cc1nc(N2CCC(C)CC2)c2c(C)c(C(=O)Nc3ccc(C)c(F)c3)sc2n1	-1%	-12%	-14	-10	-5%	4%
CCOc1ccccc1NC(=O)CSc1nc2ccccc2nc1N1CCCC1	15µM*	0%	33	-7	?	-4%
CCN(CC)CCCn1c2c(c(SCC(=O)Nc3ccc(F)c(F)c3)nc1=O)CCC2	?	0%	-23	0	16%	-3%
N#Cc1c(CSCC(=O)O)cc(=O)n2c1[nH]c1ccccc12	-3%	0%	23	21	-6%	1%
CCCCCCCCN1C(=O)[C@H](CC(=O)NCc2ccc(OC)c(OC)c2)C[C@@]2(C(=O)OC)CC(C)(C)CC=C12	·	·	-78*	·	·	·
COc1ccc2cc(C#N)c(SCC(=O)N3CC(=O)Nc4ccccc43)nc2c1	21µM*	?	-10	-5	?	?
COc1ccc(OCc2cc(=O)c3ccc4c(c3o2)C=CC(C)(C)O4)cc1OC	16%	0%	-12	-13	-51%	1%
CC1(C)CCN2CCC(C)(C)c3c(O)ccc1c32	13µM*	?	14	-10	?	?
C=CCn1c(Cc2cccs2)nnc1SCC(=O)c1ccc2ccccc2c1	12µM*	1%	-29	4	27%	-2%
CCCCOc1ccccc1NC(=O)Cn1c(-c2cncs2)nc2ccccc21	·	2%	·	·	·	-3%
Cc1cccc(N(C(=O)Cc2cccs2)C(C(=O)NC2CCCC2)c2ccncc2)c1 (centres undefined)	1%	-1%	12	-17	-1%	-31%
COc1ccc(C2CC(c3ccccc3)Oc3cc(OC)c(OC)c(OC)c32)cc1 (centres undefined)	·	3%	·	-7	·	·
c1ccc(OCCCCn2cnc3ccccc32)cc1	2%	7%	-20	-9	4%	7%
